The text below walks through data of PubChem BioAssay (Tox21).

Structures are written as SMILES. Results filed as inconclusive are left out. Calls of active or inactive are those of the source. Calls come from the whole dose curve; as a rule, active = well fitted activation curve with a large enough effect in the signal ratio in the repeat runs (not every such curve was filed as active); inconclusive = weak or mixed curves, or effect the other way; inactive = flat fitted curve, though single readings scatter; the % refers to the signal ratio.

The test in a line: qHTS assay to identify small molecule agonists of the endoplasmic reticulum stress response signaling pathway (AID 1159516). As to conditions: ESRE-bla HeLa, ER stress beta-lactamase reporter, 5 h; series mostly up to 61 µM. From the text: National Center for Advancing Translational Sciences [NCATS]
NIH Chemical Genomics Center [NCGC]
U.S. Environmental Protection Agency [EPA]
National Institutes of Environmental Health Sciences [NIEHS]
National Toxicology Program [NTP]
U.S. Food and Drug Administration [FDA]
Endoplasmic Reticulum (ER) plays an important role in cellular signaling, protein folding/maturation, stress response, lipid biosynthesis, calcium storage and release etc. Under stress conditions, proteins in ER misfold or unfold, and leading to the expression of ER stress responsive genes. ER stress has been associated with a variety of pathophysiological conditions such as cancer, inflammation, neurodegenerative diseases, diabetes, ischemic heart disease etc. To identify the compounds that induce ER stress response, an ER stress reporter cell line, CellSensor ESRE-bla HeLa (Life Technologies, Carlsbad, CA) containing a beta-lactamase reporter gene under control of the Endoplasmic reticulum Stress Response Element (ESRE) was used to screen Tox21 10K compound library.
Tox21 Assay Protocol Summary:
ESRE-bla HeLa cells were dispensed at 1,500 cells/6 uL of assay medium per well into black wall/clear-bottom 1536-well plates using a Multidrop Combi (ThermoFisher Scientific, Waltham, MA) dispenser. After the assay plates were incubated at 37 C and 5% CO2 for an overnight, 23 nL of compounds dissolved in DMSO, positive controls or DMSO only was transferred to the assay plate by a Pintool station (Kalypsys, San Diego, CA). The assay plates were incubated at 37 C and 5% CO2 for 5 hr. One uL of LiveBLAzer B/G FRET substrate (Life Technologies) was added using a Flying Reagent Dispenser (Aurora Discovery, San Diego, CA) and the plates were incubated at room temperature for 2 hr. Fluorescence intensity (405 nm excitation, 460 nm and 530 nm emissions) was measured using an Envision plate reader (PerkinElmer, Shelton, CT).
For orientation: qHTS replaces the single test concentration by a dilution series.
`CC(CN=Cc1ccccc1O)N=Cc1ccccc1O` (stereo not given): the outcome was inactive.
Regarding `CNc1ccccc1`, the outcome was inactive.
With `CCC(=O)O[C@]1(C(=O)COC)[C@@H](C)C[C@H]2[C@@H]3CCC4=CC(=O)C=C[C@]4(C)C3(F)[C@@H](O)C[C@@]21C` (stereo not given in full) the entry was “inactive”.
Turning to `O=C(NC1CCN(CCc2c[nH]c3ccccc23)CC1)c1ccccc1`, the compound was classed as inactive.
Regarding `O=[N+]([O-])c1ccc(Cl)cc1Cl`, the outcome was inactive.
With `C1=COCCC1` the entry was “inactive”; with `Cc1c(-c2cccnc2)c2ccccc2n1CCCCC(=O)O`, “inactive”.
Turning to `OCCOc1cccc(OCCO)c1`, the call was inactive.
With `O=C(Cl)c1ccc(F)c(Cl)c1` the entry was “inactive”; with `Cc1ccccc1CCO`, “inactive”.
Consider `CC(CCl)OC(C)CCl` (stereo not given), for which the outcome was inactive.
With `CCCCCCOC(=O)c1ccccc1`, the call was inactive.
With `Cc1cc(C)c(C)c(O)c1`, the outcome was inactive.
`O=Cc1ccc(Cl)c([N+](=O)[O-])c1`: the compound was classed as inactive.
With `CC(C)(C)c1cc(C=O)cc(C(C)(C)C)c1O` the entry was “inactive”; with `O=C(O)c1ccc2c(c1)nc(C(=O)NC1CCN(C3CC3)CC1)n2Cc1cc(-c2ccc(Cl)s2)on1`, “inactive”; with `O=C(O)c1cc(C(=O)O)cc([N+](=O)[O-])c1`, “inactive”.
As to `CC(C)=CCC/C(C)=C/C=N/O`, the compound was called inactive.
With `CC(C)Cc1nccs1`, the outcome was inactive.
As to `CCc1ccc2c(c1)C(=O)c1ccccc1C2=O`, the compound was classed as inactive.
`C=C(C)C(=O)OCCCCCCCCCCOC(=O)C(=C)C`: the outcome was inactive.
For the compound `CC(=O)Nc1ccccc1O`, the call was inactive.
Consider `CCCCC(CC)COCCC#N` (stereo not given), for which the result was inactive.
`CC1(C)CC(O)CC(C)(C)N1[O]`: the outcome was inactive.
For `O=P(c1ccccc1)(c1ccccc1)c1ccccc1`, the result was inactive.
With `O=C(O)COCC(=O)O`, the result was inactive.
In the case of `CCCCCCCCCCCC(=O)OCC`, the compound was called inactive.
Regarding `CCC(=O)O[C@@H]1C[C@H]2CC[C@]1(C)C2(C)C`, the compound was called inactive.
Take `Cc1cc(C)n(CO)n1`: the result was inactive.
Consider `S=c1[nH][nH]c(=S)s1`, for which the call was inactive.
With `CO[C@@H]1[C@@H](O[C@@H]2O[C@H](C)[C@@H](O[C@H]3C[C@@](C)(O)[C@@H](O)[C@H](C)O3)[C@H](N(C)C)[C@H]2O)[C@@H](CC=O)C[C@@H](C)[C@@H](O[C@@H]2CC[C@H](N(C)C)[C@@H](C)O2)/C=C/C=C/C[C@@H](C)OC(=O)C[C@H]1OC(C)=O` the entry was “inactive”; with `CCC(C(=O)O)c1ccc(N2Cc3ccccc3C2=O)cc1` (stereo not given), “inactive”.
On to `Cc1cccc(C)c1NC(=O)CN1CCCC1`, for which the outcome was inactive.
Regarding `CC(C)(O)C(=O)O`, the compound was called inactive.
For `CC1(COc2ccc(CC3SC(=O)NC3=O)cc2)CCCCC1` (stereo not given), the call was inactive.
With `CC(C)(C)NCC(O)COc1ccc(NC(=O)NC2CCCCC2)cc1` (stereo not given) the entry was “inactive”.
As for `CCC1=C(C)CN(C(=O)NCCc2ccc(S(=O)(=O)NC(=O)NC3CCC(C)CC3)cc2)C1=O` (stereo not given), the compound was classed as inactive.
With `COC(=O)/C=C/C(C)=C\C=C\C(C)=C\C=C\C=C(C)\C=C\C=C(C)\C=C\C(=O)O`, the result was inactive.
As for `O=C1C=CCCC1`, the result was inactive.
`O=C(O)c1ccc(O)c(O)c1`: the compound was called inactive.
